High-throughput results as filed in PubChem BioAssay.
CHT allo act – allosterically activates the human high affinity choline transporter. CHT-expressing cells, membrane potential dye, choline EC20; hits give high values; LV-AA mutant CHT in HEK293 cells. 0.49% of 310,000 active. B-score at 10 µM;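 active = initial fluorescence not abnormally high and integrated response B-score, plate-corrected, over 3 SD above library mean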
ANO1 block – inhibitors of mouse TMEM16A calcium-activated chloride channel; Q8BHY3; AID 588511; 1.2% of 310,000 active; normalized B-score (activity score, 25-100; higher = stronger inhibition) at 10 µM; HEK293 TMEM16A/YFP iodide influx fluorescence, ionomycin;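 active = ratio plate-corrected score three or more library SD toward inhibition, starting fluorescence score within five deviations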;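 also: score derived from kinetic fluorescence span divided by baseline fluorescence per well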
Target sequence (Q8BHY3 whole entry, looked up): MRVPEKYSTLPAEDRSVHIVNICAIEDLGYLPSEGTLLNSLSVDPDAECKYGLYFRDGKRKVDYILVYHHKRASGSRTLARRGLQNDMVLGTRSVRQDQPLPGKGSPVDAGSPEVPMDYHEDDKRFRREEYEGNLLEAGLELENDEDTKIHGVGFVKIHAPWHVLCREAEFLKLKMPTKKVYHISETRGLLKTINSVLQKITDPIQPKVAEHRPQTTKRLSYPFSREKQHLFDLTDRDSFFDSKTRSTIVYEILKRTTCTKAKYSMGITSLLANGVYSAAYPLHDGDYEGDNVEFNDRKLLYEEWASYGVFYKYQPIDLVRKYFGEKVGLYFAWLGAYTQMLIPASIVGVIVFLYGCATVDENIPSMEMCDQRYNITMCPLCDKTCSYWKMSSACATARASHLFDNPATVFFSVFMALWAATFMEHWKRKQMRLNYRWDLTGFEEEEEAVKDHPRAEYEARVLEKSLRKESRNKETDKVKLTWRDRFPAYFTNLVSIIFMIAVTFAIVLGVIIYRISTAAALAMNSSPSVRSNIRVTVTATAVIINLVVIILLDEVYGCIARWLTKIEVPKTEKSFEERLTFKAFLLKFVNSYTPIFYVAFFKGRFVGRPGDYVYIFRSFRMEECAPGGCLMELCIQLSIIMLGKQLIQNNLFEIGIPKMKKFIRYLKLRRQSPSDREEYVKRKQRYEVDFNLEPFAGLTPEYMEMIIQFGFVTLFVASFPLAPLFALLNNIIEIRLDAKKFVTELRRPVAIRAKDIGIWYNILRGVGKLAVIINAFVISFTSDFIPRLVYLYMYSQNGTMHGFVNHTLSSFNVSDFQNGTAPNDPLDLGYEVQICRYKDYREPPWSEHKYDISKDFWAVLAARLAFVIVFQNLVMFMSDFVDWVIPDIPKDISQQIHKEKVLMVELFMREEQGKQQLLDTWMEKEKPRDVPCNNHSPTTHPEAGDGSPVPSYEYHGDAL
IDE inh – cellular human IDE inhibition; HEK cells, FAbetaB cleavage, fluorescence polarization; inhibition, % at 5.59 µM; 0.41% of 320,000 active; AID 434962;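 active = percent inhibition above the average of all tested compounds plus 3 SD, set per screening campaign, cut at about 16% in these data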;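 also: IDE supplied by intact live HEK cells; FP after avidin binding of uncleaved biotin substrate so inhibition keeps polarization high; 0% = DMSO wells and 100% = 60 µM reference IDE inhibitor Ii1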
CHT inh – inhibits the human high affinity choline transporter. Q9GZV3. CHT-expressing cells, membrane potential dye, choline response; hits give low values. B-score at 10 µM. 0.86% of 310,000 active;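 active = B-score over 3 SD under the library average, and starting fluorescence ratio not unusually high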;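 also: choline stimulus applied at its EC90 after an EC20 pre-addition; B-score computed on integrated fluorescence ratio after choline addition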
ANO1 activ – mouse TMEM16A channel activation, primary screen | HEK293 TMEM16A/YFP-H148Q/I152L, iodide quench fluorescence; hits give low values | B-score at 10 µM | 0.3% of 340,000 active | AID 623877;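 active = fluorescence-ratio B-score plate-corrected deviation score at least 3 library SD below zero, with starting fluorescence score within 5 deviations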;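 also: channel opened by trigger with iodide after compound preincubation; score built on the fluorescence ratio of max minus min over baseline; more negative score means more quench and so TMEM16A activation or potentiation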
IDE cell activ – boosts human insulin-degrading enzyme activity in HEK cells; P14735; FAbeta-B cleavage, fluorescence polarization; 0% vehicle, 100% cell-free pure enzyme wells; activation, % at 5.96 µM; 0.073% of 340,000 active;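 active = activation above the mean of all tested compounds plus 3 SD, set per screening campaign, cut at about 17% in these data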
TMEM16A reconf – re-confirmation of mouse TMEM16A chloride channel inhibitors | HEK293 TMEM16A/YFP-H148Q, iodide quench fluorescence; ionomycin added to raise cell calcium | 39% of 2,300 active | inhibition, % at 10 µM | shares compounds with ANO1 block;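 active = mean duplicate percent inhibition, scaled so buffer wells are 0 and the reference blocker 100, over three buffer SD above buffer mean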
HEK293 Ca mobil – counter-screen for TMEM16A inhibitors: effect on calcium mobilization. TMEM16A/YFP HEK293, Fluo4 calcium mobilization. shares compounds with ANO1 block. AID 652231. 2% of 2,300 active. calcium response (% of ionomycin), % at 10 µM;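 active = duplicate-averaged calcium signal over 20% of the ionomycin maximum, relative to buffer baseline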;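 also: each well's signal is peak minus trough fluorescence divided by its pre-addition baseline; 0% = buffer wells and 100% = ionomycin wells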
YFP-HEK293 quench – counter-screen for TMEM16A inhibitors: effect in parental YFP-HEK293 cells. shares compounds with ANO1 block. iodide YFP quench, ionomycin. YFP ratio F(max-min)/F0 at 10 µM. 2,300 tested, under 10 active. AID 652233;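 active = yellow fluorescent protein signal ratio exceeding the buffer control mean by over 5 SD of those controls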;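 also: ratio is mean of duplicate wells from kinetic YFP trace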
ClC-1 rat inh – selectivity of TMEM16A inhibitors: inhibition of rat ClC-1 chloride channel; shares compounds with ANO1 block; CHO ClC-1-YFP, iodide influx fluorescence quench; iodide control reads 0, buffer control 100; ratio percent, % at 10 µM; 2,300 tested, under 10 active; AID 652236;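 active = duplicate-mean ratio percent above the mean of iodide-only control wells, which defines zero, plus 5 of their SD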;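 also: higher percent means stronger block of ClC-1 iodide influx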
Starred values were filed as active, the others as inactive; i = inactive; / = no result shown. Only some compounds are listed: those with a hit (about 2.7% of all), similar ones and a draw of the others.

SMILES	CHT allo act	ANO1 block	IDE inh	CHT inh	ANO1 activ	IDE cell activ	TMEM16A reconf	HEK293 Ca mobil	YFP-HEK293 quench	ClC-1 rat inh
c1coc(CNc2ncnc3c2oc2ccccc23)c1	i	100*	-2	i	i	-4	i	i	-1	-5
Cc1ccc(O)c(Nc2nc(-c3ccccc3)nc3ccccc23)c1	i	i	-4	i	i	3	/	/	/	/
CCOc1ccc(S(=O)(=O)N2CCCCC2)cc1NC(=O)c1ccccc1	/	/	/	/	i	7	/	/	/	/
CC(C)CSc1nc(N2CCOCC2)c2c(c1C#N)CC(C)(C)SC2	i	i	8	i	i	3	22%*	i	-0.89	0
CCC(=O)N1c2ccc(S(=O)(=O)N3CCN(c4ccc([N+](=O)[O-])cc4)CC3)cc2CC1C (centres undefined)	i	25*	6	i	i	-1	i	i	-1.2	-18
Cc1cc(NC(=O)C2CC(=O)N(c3ccccc3Cl)C2)no1 (centres undefined)	i	i	2	i	i	6	/	/	/	/
CC(=O)c1ccc(NC(=O)CSc2nnc3ccc(-c4ccccn4)nn23)cc1	i	i	7	i	i	6	/	/	/	/
CCC(=O)Nc1c(-c2ccc3ccccc3c2)nc2ccccn12	i	i	3	i	i	-3	/	/	/	/
Cc1cc(Cl)cc2c1NC(=O)[C@]21[C@@H]2C(=O)N(Cc3ccccc3)C(=O)[C@@H]2[C@@H]2CCCN21	i	25*	0	i	i	4	i	i	-1.2	-4
Cc1c(C(=O)Nc2c3c(nn2C(C)(C)C)CS(=O)(=O)C3)cccc1[N+](=O)[O-]	i	i	1	i	i	3	/	/	/	/
Cc1c(Cl)cccc1NC(=O)CCN1C(=O)NC(C)(C)C1=O	/	/	/	/	i	-1	/	/	/	/
Cc1ccc(C(=O)NNC(=O)c2cc(C)nc3ccccc23)cc1	/	/	6	/	i	-1	/	/	/	/
CC(C)(C)c1ccc(OCCOCCn2cnc3ccccc3c2=O)cc1	i	25*	3	i	i	2	20%*	i	-1.2	-10
O=C(CSS(=O)(=O)O)N1CCN(C(=O)c2ccoc2)CC1	i	i	3	i	i	10	/	/	/	/
Cn1c(SCC(=O)N2CCN(c3ccccc3)CC2)nnc1-c1c[nH]c2ccccc12	i	100*	10	i	i	-7	21%*	i	-0.87	-8
O=C(Nn1c(-c2ccc(Br)cc2)nc2ccccc2c1=O)c1ccc([N+](=O)[O-])cc1	i	25*	4	i	i	6	i	i	-1.1	-8
CC(C)COc1ccc(C(=O)NNC(=O)c2ccc(=O)[nH]c2)cc1	/	/	1	/	i	0	/	/	/	/
S=C(NCCc1ccccc1)Nc1ccc(N2CCCCC2)cc1	i	i	-4	i	/	1	i	i	-1	-6
COc1cc(C(=O)N2CCN(c3ncnc4sc(C)c(C)c34)CC2)cc(OC)c1OC	i	25*	7	i	i	-5	i	i	-1	-15
C[C@@H](c1ccccc1)N1C[C@H]2CCCN2c2cc(Br)ccc2S1(=O)=O	/	/	/	/	/	4	/	/	/	/
